Test results taken from the supplement of paper PMC6555819.

Tests used:
Experiment in all cases: PBM binding z-score (relative to random genomic background probes); higher = stronger binding; sequences stand for … in GC…GCGATTGACAGCGTAGAATGAAGG
[1] = tested on: FXR:RXRa (NR concentration 270 nM, RXRa partner concentration 90 nM)
Outline: (§1)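 Ligand-free nuclear receptor dimers were applied to custom Agilent 4×180K protein-binding microarrays whose double-stranded probes carried direct-repeat seeds, single-nucleotide variants, half-site ablations and random human genomic background sequences in 34-nt variable regions. Incubation lasted 1 h. Binding z-scores were computed against the random background probes from regression-normalized fluorescence.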

[2] = tested on: LXRa:RXRa (NR concentration 270 nM, RXRa partner concentration 90 nM)
Outline: as §1

[3] = tested on: LXRa homodimer (NR concentration 270 nM)
Outline: as §1

[4] = tested on: LXRb:RXRa (NR concentration 270 nM, RXRa partner concentration 90 nM)
Outline: as §1

[5] = tested on: LXRb homodimer (NR concentration 270 nM)
Outline: as §1

[6] = tested on: PPARa:RXRa (NR concentration 270 nM, RXRa partner concentration 90 nM)
Outline: as §1

[7] = tested on: PPARg:RXRa (NR concentration 180 nM, RXRa partner concentration 90 nM)
Outline: as §1

[8] = tested on: PPARg:RXRa 270nM:90nM, anti-RXR (NR concentration 270 nM, RXRa partner concentration 90 nM)
Outline: as §1

[9] = tested on: PPARg:RXRa 30nM:10nM, anti-RXR (NR concentration 30 nM, RXRa partner concentration 10 nM)
Outline: as §1

[10] = tested on: PPARg:RXRa 90nM:30nM, anti-RXR (NR concentration 90 nM, RXRa partner concentration 30 nM)
Outline: as §1

| Sequence | PBM binding z-score [1] | PBM binding z-score [2] | PBM binding z-score [3] | PBM binding z-score [4] | PBM binding z-score [5] | PBM binding z-score [6] | PBM binding z-score [7] | PBM binding z-score [8] | PBM binding z-score [9] | PBM binding z-score [10] |
| --- | --- | --- | --- | --- | --- | --- | --- | --- | --- | --- |
| GCGACTGGGGCATCAGCTGGTTACCATAACTTAA | -0.422 | -0.589 | -0.452 | 0.296 | -0.935 | 0.397 | 0.563 | 0.562 | -0.565 | 0.127 |
| ACTAGCAGGCCAAGGTTCACTCAAGATTAGTCCG | 0.739 | 1.16 | 0.631 | 1.04 | -0.0506 | 2.89 | 5.16 | 6.08 | 5.04 | 6.29 |
| CGTCCAAGGTCATAGGAAGTCAGTGAAGACAGAT | 6.83 | 5.5 | 1.21 | 3.9 | 0.55 | 5.43 | 4.4 | 4.99 | 1.57 | 3.64 |
| TCTGCTAAGTCAGTTGGTCAGCTAACGAGCTGCC | -0.309 | -0.429 | -0.729 | -0.89 | -0.474 | -0.235 | -1.04 | 0.263 | 1.09 | 0.712 |
| CTACCAAGGGGAACAAGGTCGTTGATTACTATTC | 0.208 | 0.398 | 0.166 | 1.28 | -0.298 | 1.24 | 0.284 | 0.325 | 0.0626 | 0.258 |
| ACCTACGGGTCAACGAGGTTATAGCACGCGTATA | 6.4 | 4.83 | 0.64 | 3.98 | 0.188 | 5.36 | 4.44 | 4.86 | 1.47 | 3.68 |
| CCGGCTGGGGCAAGGTTACCATAACGCACAGCCA | 0.218 | 0.386 | -0.338 | 0.353 | -1.36 | 1.09 | 1.04 | 0.822 | -0.299 | 0.627 |
| ACTATTAGTTGACTTAGGGCAAACGATACGACGC | 0.00537 | 0.0216 | 0.165 | 0.185 | 0.529 | 0.325 | 1.17 | 0.319 | 0.276 | 0.322 |
| TCTAGTAGGTTAGGGGCATTCAGAATGGCGTCGA | 0.875 | 0.688 | 0.102 | 1.21 | 0.903 | 1.94 | 2 | 3.69 | 3.42 | 3.55 |
| ATACGTAGGTTAAGGGTCATTCAGGTTGGTTCGC | 5.1 | 4.98 | 2.92 | 4.46 | 1.03 | 5.41 | 7.56 | 7.6 | 6.33 | 8.26 |
| GATACAGGGTCAGCTAGAGGCCAGAGTATGGAAA | 4.81 | 2.75 | -0.32 | 2.6 | -0.659 | 4.53 | 3.81 | 3.35 | 0.742 | 2.06 |
| AGAACGAGGGCAATGAGTTGATCGCACGGGTGGC | 0.0662 | 0.0988 | -0.712 | -0.452 | -0.58 | 1.33 | 1.16 | 0.618 | -0.283 | 0.0795 |
| CGTCCAAGGTCTGAGAGGTCAGTGAATGCCGAGT | 1.6 | 1.76 | 0.726 | 1.58 | -0.51 | 2.29 | -0.0569 | 0.729 | -0.614 | -0.154 |
| TCGAGTAGGTTAGTCGGGGAATTCAGCCAACATA | -0.0396 | -0.257 | -0.394 | -0.065 | -0.946 | 0.287 | -0.188 | 0.615 | 0.883 | 0.675 |
| CCTACTGGGCCAAAAAGGTCATAGATGCCGATAA | 3.54 | 4.14 | 2.44 | 4.1 | -0.00458 | 5.14 | 3.89 | 4.29 | 1.84 | 3.55 |
| ACTCAAAGTTCATCTAGGTAACGTAAGATATGCT | 6.73 | 6.05 | 5.36 | 4.18 | 2.43 | 4.79 | 3.49 | 3.98 | 1.56 | 2.74 |
| AATACAGGGTCACCGTAGGCCAGAGTACGCACAG | 7.2 | 6.43 | 1.2 | 4.96 | 0.78 | 6.14 | 7.71 | 6.83 | 3.15 | 5.65 |
| TCTTGTAGATCAACAGGAGGTTAAGAGAGATCGA | -0.193 | 1.14 | -0.121 | 0.527 | -0.544 | 1.3 | 0.126 | 1.38 | 2.38 | 1.73 |
| TCTATTAGCTGATTAGGGCAACCGAAACAGCGGA | 0.113 | -0.201 | -0.333 | -0.12 | -0.075 | 0.627 | -0.00749 | 1.41 | 2.86 | 2.13 |
| CCTGCTCGGTCATGGTCAGCTAATCTACAGTATG | 0.209 | 0.33 | 0.0504 | -0.0325 | -0.00908 | 0.0849 | 0.0527 | -0.261 | -0.454 | -0.32 |
| TCGAGTATGTTACCAATGGGGCATTCAGCTTTCT | -0.179 | -0.268 | -0.402 | 0.416 | -0.279 | 0.256 | -0.157 | 0.416 | 1.14 | 0.894 |
| ATATGCAGGTTACATCCGGGTCATTCAGGCTATG | 2.7 | 4.82 | 0.974 | 2.99 | 0.382 | 3.53 | 2.58 | 2.61 | 0.935 | 1.49 |
| AGTTAAAGTTCAGGACGAGGTAACGTAAAGCACG | 3.69 | 3.97 | 1.7 | 1.91 | 0.474 | 2.83 | 2.49 | 3.2 | 1.18 | 2.14 |
